aSyn UTR act – Activators via SNCA 5'UTR binding, MLPCN. activity score, % (tested at 7.5 µM), hits read low. 7.1% of 300,000 active. alpha-synuclein 5'UTR reporter, activators screen; in the data active = activity score below about -60%
Active calls of the source: *. These entries were drawn from the full list.

SMILES | aSyn UTR act
CC1CC1C(=O)Nc1ccc(-c2ccccc2)cc1 (configuration not stated) | -152*
O=C(NCCc1c[nH]c2ccccc12)c1cnccn1 | -80*
Cc1cc(/C=C2\Cc3ccccc3C2=O)c(C)n1-c1ccccc1 | 52
S=C(Nc1ccc(Cl)cc1Cl)NC1CCCCC1 | -127*
O=C(NCCc1ccccc1)c1ccco1 | -85*
Cc1ccc2nc(/C(C#N)=C\c3ccc(N4CCOCC4)o3)[nH]c2c1 | -231*
Nc1cnc(Nc2ccc(Br)cc2)nc1N | -106*
Cc1ccc(NCCC(=O)c2cccs2)cc1C | -187*
O=C(Nc1cccc2cccnc12)c1ccc2c(c1)OCCO2 | -178*
CCOC(=O)C1CCN(C(=O)/C=C/c2ccccc2)CC1 | -139*
CC(NC(=O)CCl)c1ccccc1Br (configuration not stated) | -99*
CCOC(=O)C(=O)Nc1nc(-c2ccc3c(c2)CCN3C(=O)C2CC2)c(C)s1 | -76*
Cc1ccccc1Cn1ccc(-c2ccc3c(c2)OCO3)n1 | -130*
CN(C)c1ccc(C(=S)NC2CCCCC2)cc1 | -111*
Cc1nc(S(=O)(=O)N(C)Cc2ccccc2)c(C#N)c(C)c1Cl | -118*
CCOc1ccc(NC(=O)c2ccc(OC)cc2)cc1 | -114*
CC1=NN(c2ccccc2)C(=O)C1N=Nc1ccccc1 (configuration not stated) | -222*
COc1ccccc1CNc1ccc2c(c1)CCC2 | -82*
CC(C)[C@@H](CO)NC(=O)c1ccc2c3n(nc2c1)-c1ccc(Cl)cc1CO3 | -180*
Oc1ccc(-c2nccc(-c3ccc(Cl)cc3)n2)cc1 | -84*
CCN1/C(=C/c2ccc3cc(C)ccc3[n+]2CC)Sc2ccccc21 | 100
Cc1ccc(NC(=O)NCCN2C(=O)C3C4C=CC(C4)C3C2=O)cc1 (configuration not stated) | -81*
COc1ccccc1-c1nnc(SCC(=O)N2CCOCC2)o1 | -85*
COc1ccc(NC(C)C(=O)N/N=C/c2ccccc2OCc2ccc(Br)cc2)cc1 (configuration not stated) | -77*
O=C(Nc1cccnc1)c1ccc(CN2CCc3ccccc3C2)cc1 | -68*
SMILES | aSyn UTR act
Cn1c(SCc2cccc(F)c2)nnc1-c1ccccn1 | -142*
c1ccc(Oc2cc(-n3cccn3)ncn2)cc1 | -140*
C(=N\Nc1nc2ccccc2[nH]1)/c1ccc2ncccc2c1 | 95
CC1CCC(NC(=O)Cn2c(=O)[nH]c3ccsc3c2=O)CC1 (configuration not stated) | -130*
CNC(=O)c1ccc(-c2ccc(Cl)c(Cl)c2)s1 | -94*
CN(C)CCN(C(=O)c1ccc2c(c1)OCCO2)c1nc2cc3c(cc2s1)OCO3 | -77*
COc1ccc(C)cc1NS(=O)(=O)c1ccc(NC(=O)CN(c2cc([N+](=O)[O-])ccc2C)S(C)(=O)=O)cc1 | 114
Cc1ccc(NC(=O)Nc2cccc([N+](=O)[O-])c2)nc1 | -113*
NC(=O)C1CCCN(C(=S)Nc2cccc3ccccc23)C1 (configuration not stated) | -90*
COc1ccc(C(NC(=O)C(C)C)c2ccc3cccnc3c2O)cc1 (configuration not stated) | 79
Fc1ccc(Nc2nc(-c3cccnc3)cs2)cc1 | -265*
CCc1cc(CNC(=O)CCc2nnc(CCCc3ccccc3)o2)on1 | -129*
Cc1cc(NC(=O)Cc2ccsc2)ccc1Br | -112*
COCCn1c(C)cc(C(=O)COC(=O)c2ccc(Cl)c(S(N)(=O)=O)c2)c1C | -103*
O=C(NCCSc1ccccc1)c1ccccc1F | -76*
Cn1c(SCc2ccccc2[N+](=O)[O-])nnc1-c1cccnc1 | -68*
S=C(NCc1ccco1)Nc1cc(-c2ccccc2)[nH]n1 | -68*
CN(C)/C=C/C(=O)c1ccc(Br)cc1 | -70*
Cc1ccc(CN=c2c([N+](=O)[O-])nn(-c3ccc4c(c3)OCCO4)n2O)cc1 | -132*
C=CCn1c(N/N=C/c2ccc(O)cc2)nc2ccccc2c1=O | -134*
CC(=O)Nc1ccccc1OCC(=O)c1cc(C)n(Cc2cccs2)c1C | -150*
CCOC(=O)C1=C(N)n2c(s/c(=C\c3ccco3)c2=O)=C(C(=O)OCC)C1c1ccco1 (configuration not stated) | -78*
Clc1ccc(OCc2cn3cccnc3n2)c2ncccc12 | -64*
COc1ccccc1N1CCN(/N=C\c2ccccc2)CC1 | -103*
CCOC(=O)c1ccc(N=c2scc(C)n2CC)cc1 | -91*
SMILES | aSyn UTR act
O=S(=O)(Nc1cccc(-c2ccc(N3CCCCCC3)nn2)c1)c1ccc(F)cc1 | -146*
O=C(Nc1ccc(N2CCCC2)c(Cl)c1)c1ccc(Br)o1 | -177*
Cc1ccc(O)c(NC(=O)c2cc(-c3ccccc3Cl)on2)c1 | -173*
Cc1ccc(O)c(N=NC2=C(O)CC(C)(C)CC2=O)c1 | 65
CCOC(=O)c1ccc(N=Nc2c(C)c(C#N)c(O)[nH]c2=O)cc1 | -74*
O=C(CSc1nnc(SCc2ccccc2Cl)s1)N/N=C/c1c[nH]c2ccccc12 | -94*
COCCCNC(=O)/C=C1\Sc2ccccc2N(Cc2ccccc2F)C1=O | -94*
COc1ccc2[nH]c(=O)c(CN(Cc3cccs3)S(=O)(=O)c3cccc4nsnc34)cc2c1 | 76
NS(=O)(=O)c1cccc(NC(=O)/C=C/c2cccs2)c1 | -101*
O=c1c2ccc([N+](=O)[O-])c3cccc(c32)c2nc3ccccc3n12 | 79
CCN1CC(O)=C(c2nc3ccccc3s2)C1=N | -70*
CCC1CCCCN1C(=O)c1ccc([N+](=O)[O-])o1 (configuration not stated) | -79*
CCc1cccc(NC(=O)c2cnn(-c3ccccc3)c2C)c1 | -144*
Fc1ccccc1NC(=S)NCCc1ccccc1 | -118*
O=C(CCl)N(c1ccccc1)C1CCS(=O)(=O)C1 (configuration not stated) | -109*
Cc1cc(NC(=S)NC(=O)CC(C)C)ccc1Br | -155*
COc1ccc(-c2cc(=O)c3ccccc3[nH]2)cc1 | -79*
Nc1sccc1C(=O)c1ccc(Cl)cc1 | -120*
COC(=O)c1ccc(/C=C(\C#N)c2ccccn2)cc1 | -132*
O=C(Nc1ccc(C2CC2(Cl)Cl)cc1)c1ccccc1Br (configuration not stated) | -73*
CCN(CC(=O)Nc1ccc2c(c1)OCCO2)C(=O)/C=C/c1ccc(F)cc1 | -70*
Cc1cnn(-c2cc(N/N=C/c3ccc(F)cc3)ncn2)c1 | -86*
CCOC(=O)c1sc(NC(=O)c2cccs2)cc1C | -88*
O=C(NCc1ccccc1)c1cccc(COc2ccc(Cl)cc2)c1 | -162*
NC(=O)N/N=C/c1ccc2cccc(OCc3ccccc3)c2n1 | 60
SMILES | aSyn UTR act
C/C(=N/Nc1ccnc2cc(Cl)ccc12)c1ccc(O)cc1 | -118*
CCc1ccc(C2=NN(C(C)=O)C(c3ccco3)C2)cc1 (configuration not stated) | -202*
COc1cc(NC(=O)c2cc3nc(C4CC4)cc(C(F)(F)F)n3n2)c(OC)cc1Cl | -70*
Fc1cccc(/C=N/Nc2cc(N3CCOCC3)ncn2)c1 | -108*
O=C(O)c1ccc(N/N=C/c2c[nH]c3ccccc23)cc1 | 79
COC(=O)c1ccc(/C=N/Nc2nc3ccccc3[nH]2)cc1 | -176*
CC(C)CNS(=O)(=O)c1ccc(C(=O)Nc2ccc3c(c2)OCCO3)cc1 | -98*
O=C(Nc1ccccc1)Nc1csc2ccccc12 | -165*
Cc1ccc(-c2nc3ncccc3o2)cc1N | -106*
COC(=O)c1ccc(N2CCCCC2)c(N)c1 | -92*
Cc1ccsc1/C=N/NC(=O)c1c[nH]c2ccccc12 | -122*
COc1cc(OC)cc(-c2nnc(SCc3c(F)cccc3Cl)o2)c1 | -101*
